Test results as given in PubChem BioAssay AID1851 (National Center for Advancing Translational Sciences (NCATS), 2009).
The campaign covered roughly 16,000 compounds. About 2,600 (16%) were called active. Not shown: some 20% with an inconclusive outcome. Not all results are given here. A number with no mark means an inactive call. The call rests on the fitted dose curve; in most records, active means well fitted curve in the direction sought with a large enough effect; inconclusive means small, poorly fitted or top-dose-only effect, or effect the other way; inactive means no such curve, though single readings can be large or run the other way.

biological target: Cytochrome P450 2D6 (Homo sapiens) (UniProt P10635); experiment: Cytochrome panel assay with activity outcomes; details: recombinant CYP, pro-luciferin dealkylation, luminescence, p450-cyp2d6; series mostly up to 57.1 µM
On the % scale 0 is the no-effect control and ±100 the full control effect.

Chain of Cytochrome P450 2D6 (Homo sapiens) (P10635 whole entry, looked up): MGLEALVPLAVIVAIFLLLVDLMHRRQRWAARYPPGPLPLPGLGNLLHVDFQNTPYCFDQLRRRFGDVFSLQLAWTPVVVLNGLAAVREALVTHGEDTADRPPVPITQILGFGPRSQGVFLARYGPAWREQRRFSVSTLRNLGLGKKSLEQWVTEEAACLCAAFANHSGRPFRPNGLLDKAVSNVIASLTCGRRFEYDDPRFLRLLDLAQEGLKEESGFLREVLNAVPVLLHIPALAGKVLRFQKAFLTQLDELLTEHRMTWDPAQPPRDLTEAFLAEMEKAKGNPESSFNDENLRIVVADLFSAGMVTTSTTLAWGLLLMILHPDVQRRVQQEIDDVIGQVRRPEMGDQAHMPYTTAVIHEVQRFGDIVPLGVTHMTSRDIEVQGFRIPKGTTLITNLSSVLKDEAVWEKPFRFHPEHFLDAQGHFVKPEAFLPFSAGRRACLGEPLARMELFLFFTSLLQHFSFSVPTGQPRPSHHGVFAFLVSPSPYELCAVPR

SMILES	AC50	activity, negative = inhibition
NC(=O)NC(=O)Nc1ccccc1Cl	inactive	–
Cc1ncc([N+](=O)[O-])n1CCOC(=O)NC(NCc1ccccc1)C(Cl)(Cl)Cl (stereo not given)	inactive	–
COc1ccccc1-c1nc(N2CCN(C)CC2)c2ccccc2n1	inactive	–
CCOC(=O)N/N=C1/C[C@@H](O)[C@@H](O)[C@@H]2[C@@H]3C(=O)N(C(C)(C)C)C(=O)[C@H]3CC[C@H]12	–	-1.55% [at 11.4 µM]
CCn1cc(C(=O)O)c(=O)c2cc(F)c(N3CCN[C@@H](C)C3)c(F)c21	inactive	–
CN(C(=O)C(Cl)Cl)c1ccc(OC(=O)c2ccco2)cc1	inactive	–
CC1CCN(c2ccccc2NC(=S)NC(=O)c2cccs2)CC1	200 nM (active)	–
CC(C)(C)c1ccc(COC(=O)CNC(=O)CNC(=O)Cc2ccccc2)cc1	inactive	–
O=c1cc(CF)[nH]c(=S)[nH]1	–	11.9% [at 11.4 µM]
Cc1cc(C)n(-c2nc(SCCN(C)C)c3c4c(sc3n2)CCCC4)n1	794 nM (active)	–
N[C@H](Cn1ccc(=O)n(Cc2ccccc2C(=O)O)c1=O)C(=O)O	inactive	–
O=C(NNc1nc2ccccc2s1)C1CC1	inactive	–
CN1CCN(c2ncc3ncc(=O)n(CCC#N)c3n2)CC1	inactive	–
NCCNS(=O)(=O)c1ccc(N)cc1	–	1.63% [at 11.4 µM]
Cn1cccc1C(=O)N1CCC2(CC1)CCN(C(c1ccccc1)c1ccccc1)CC2	inactive	–
COC(=O)CNC(=O)/C=C/c1ccc(OC)cc1	inactive	–
COCCN1C(=O)C(=O)/C(=C(/O)c2cccc(OC)c2)C1c1ccco1 (stereo not given)	inactive	–
Cc1oc(=O)c(NC(=O)c2ccccc2)cc1C(=O)c1ccccc1	inactive	–
CN[C@H](CC(=O)O)C(=O)O	inactive	–
CS(=O)(=O)N1CCC[C@@]2(CCN(c3ccccc3)C2)C1	inactive	–
CCN(CC)CCCCCCCCOC(=O)c1cc(OC)c(OC)c(OC)c1	31600 nM (active)	–
CCCC(=O)Nc1nc2nc(-c3ccccc3)cc(-c3ccccc3)n2n1	inactive	–

SMILES	AC50	activity, negative = inhibition
O=C(N/N=C/c1cccc(F)c1)c1csc2c1CCCC2	inactive	–
CCCCNC(=O)Cc1coc2ccc3ccccc3c12	10000 nM (active)	–
O=C(c1ccccc1)c1ccc(OCCn2cnc3ccccc3c2=O)cc1	inactive	–
C=CCn1cc(/C=N\NC(=O)c2cc3c(ccc4ccccc43)o2)c2ccccc21	inactive	–
CCN(c1ccccc1)c1cc(NC)[n+](C)c(C)n1	3980 nM (active)	–
CCCOc1cc(N)ccc1C(=O)OCCN(CC)CC	2000 nM (active)	–
C/C(=N\NC(=O)Cc1ccc(Cl)cc1)c1ccccn1	inactive	–
C(=N\Nc1nc(Nc2ccccc2)nc(N2CCOCC2)n1)/c1c[nH]c2ccccc12	inactive	–
COc1ccc(CCNC(=O)C2CCN(S(=O)(=O)N3CC(C)CC(C)C3)CC2)cc1OC (stereo not given)	inactive	–
CCc1nnc(NC(=O)c2c(C)nn(-c3ccccc3)c2Cl)s1	inactive	–
O=C(CCN1C(=O)/C(=C/c2cccc(Br)c2)SC1=S)NNC(=O)c1cccnc1	inactive	–
CC(C)Nc1nc(Oc2ccc(Cl)cc2)cc(C(F)(F)F)n1	inactive	–
CCN(CC)C(=O)CSc1nnc(CNc2ccc(F)cc2)o1	inactive	–
CC(C)=C1C(=O)C(c2ccccc2)=C2CN3C(=O)N(CCc4ccccc4)C(=O)[C@]3(Cc3ccccc3)[C@H]21	inactive	–
COc1ccc(C(=O)N2CC3(CC(c4ccc(Cl)cc4)=NO3)C[C@H]2C(=O)NCC(N)=O)cc1 (stereo not given in full)	inactive	–
O=C(Oc1ccccc1)N1CCC2(CCCN(c3ccccc3)C2)CC1	inactive	–
CN(C)CCOC(=O)C1(c2ccccc2)CCOCC1	inactive	–
CC(NC(=O)OCc1ccccc1)C(=O)NCC1CCCO1 (stereo not given)	inactive	–
CCC(CC)C(=O)c1c[nH]c(C(=O)NCCc2ccccn2)c1	inactive	–
O=C(c1cc(C(F)(F)F)cc(C(F)(F)F)c1)N1CCC[C@@]2(CCN(c3ccncc3)C2)C1	inactive	–
COc1ccc(NC(C)=O)cc1NC(=O)CN1CCN(C2c3ccccc3-c3ccccc32)CC1	15800 nM (active)	–
COCC(=O)N1CCC2(CC1)CCN(c1ccccn1)CC2	inactive	–

SMILES	AC50	activity, negative = inhibition
O=C(NCCCn1ccnc1)Nc1ccc(Cl)cc1	1580 nM (active)	–
C[C@H](N)C(=O)O	inactive	–
COc1cc(C2C(C#N)=C(N)N(c3sc4c(c3C#N)CCCC4)C3=C2C(=O)CC(C)(C)C3)cc(OC)c1OC (stereo not given)	inactive	–
O=C(OCCCN1CCCCC1)c1ccc(O)cc1	5620 nM (active)	–
Cc1cccc(C)c1NC(=O)C(NC=O)c1ccccc1Cl (stereo not given)	inactive	–
CN(C)c1ncc2nc(-c3ccccc3)c(=O)n(C)c2n1	inactive	–
Cc1cc(C(C#N)c2cccc(Cl)c2)n2ncnc2n1 (stereo not given)	inactive	–
COC(=O)c1sccc1-c1ccc(C(=O)Nc2cccc(Cl)c2)o1	15800 nM (active)	–
CC(=O)Oc1ccccc1C(=O)Oc1ccccc1C(=O)O	inactive	–
Nc1ccc(S(=O)(=O)Nc2cnc3ccccc3n2)cc1	inactive	–
CCOC(=O)N1CCC(NC(=O)CCC(=O)N2CCOc3ccccc32)CC1	inactive	–
Cc1cc(C)n(-c2nc(NCC(C)O)c3c4c(sc3n2)COC(C)(C)C4)n1 (stereo not given)	inactive	–
Nc1nc(SCc2ccc([N+](=O)[O-])cc2)c2ncn([C@@H]3O[C@@H](CO)[C@@H](O)[C@H]3O)c2n1	inactive	–
CCOC(=O)c1cc2c(ccn2C)n1CC(=O)N1CCCC(C)C1 (stereo not given)	inactive	–
O=S(=O)(c1ccccc1)N1CCC2(CC1)CN(C(c1ccccc1)c1ccccc1)C2	2510 nM (active)	–
Cc1cnc(CNc2ccnc(-c3ccccc3C)n2)cn1	inactive	–
Cc1ccccc1S(=O)(=O)O[C@@H]1NS(=O)(=O)c2ccccc21	–	6.51% [at 11.4 µM]
O=S(=O)(c1ccccc1)c1cnn2c(C(F)(F)F)cc(-c3ccc(F)cc3)nc12	inactive	–
CO[C@H]1COC(=O)[C@@H](C)COC(=O)[C@@H](COCc2ccccc2)NC(=O)C/C=C\[C@H]1C	–	6.49% [at 11.4 µM]
Fc1ccc(-c2cnc(-c3cccs3)o2)cc1	28200 nM (active)	–
CCOC(=O)c1[nH]c2cc(OC)c(OC)cc2c1NC(=O)c1ccc2c(c1)OCO2	inactive	–
